According to the supplement of paper PMC4723716:

Tested on: Plasmodium falciparum NF54 gametocytes
Assay: viability index relative to DMSO control (fraction); higher = less gametocyte killing
Details: 12.5 µM, incubation time: 72 h
How it was run: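 P. falciparum NF54 gametocytes of each stage (I–V), in serum-containing medium (0.50% gametocytemia, 1.25% hematocrit, 40 µl), were incubated with compound at 12.5 µM in 384-well plates for 72 hr at 37°C under low oxygen. Wells received 5 µl of 5 µM MitoTracker Red CMXRos for 20 min. Then 5 µl was moved into 40 µl of 500 nM dye in serum-free medium and imaged after 30 min (three fields). The viability index was the gametocyte particle count divided by the plate mean of DMSO wells.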

[1] = gametocyte stage: Stage I viability index
[2] = gametocyte stage: Stage II viability index
[3] = gametocyte stage: Stage III viability index
[4] = gametocyte stage: Stage IV viability index
[5] = gametocyte stage: Stage V viability index

SMILES | viability index [1] | viability index [2] | viability index [3] | viability index [4] | viability index [5]
CCOc1ccc(CN2CCN(CC(O)COc3ccc(OCC(O)CN4CCN(Cc5ccc(OCC)cc5)CC4)cc3)CC2)cc1 (stereo not given) | 0.076 | 0.114 | 0.133 | 0.104 | 0.0519
O=C(c1ccccc1F)N(Cc1ccc(Cl)cc1)c1ccccn1 | 0.716 | 0.955 | 0.997 | 0.93 | 0.967
CCN(CC)S(=O)(=O)c1ccc(-c2csc(Nc3ccc(C)c(C)c3)n2)cc1 | 0.544 | 0.506 | 0.532 | 0.733 | 0.352
CCOc1cc(Cl)c(C(C)NC(=O)c2ccccc2)cc1OCC (stereo not given) | 0.728 | 0.781 | 0.819 | 1.03 | 0.901
COc1ccc2sc(N(Cc3cccnc3)C(=O)c3ccc(C#N)cc3)nc2c1 | 1.05 | 0.773 | 0.995 | 0.934 | 1.16
CC1(c2ccccc2)Nc2ccccc2-c2nc3ccccc3n21 (stereo not given) | 0.183 | 0.109 | 0.298 | 0.498 | 0.0659
CSC1=NC(=Nc2c(C)cccc2C)C2(CCC(C(C)(C)C)CC2)N1c1ccc(Cl)cc1 (stereo not given) | 0.646 | 0.816 | 0.928 | 0.994 | 0.835
COc1ccc(C2Sc3ccccc3N=C3C2=C(O)c2ccccc23)cc1 (stereo not given) | 0.64 | 0.882 | 0.967 | 1.08 | 0.956
OC1CCCCC1C1(NC(=S)Nc2ccccc2)CCCCC1 (stereo not given) | 0.24 | 0.184 | 0.0868 | 0.108 | 0.247
FC(F)(F)c1cccc(Nc2nc3ccccc3nc2Nc2cccc(C(F)(F)F)c2)c1 | 0.0175 | 0.0233 | 0.0149 | 0.00633 | 0.0649
Cc1ccc2cc3c(N)c4c(C)ccc(C)c4nc3nc2c1 | 0.0542 | 0.005 | 0.0231 | 0.00316 | 0.026
O=C(NCc1ccco1)C1CCN(S(=O)(=O)c2ccc(Br)cc2)CC1 | 0.938 | 0.983 | 0.99 | 0.824 | 0.945
CCc1ccc(Nc2cc(C)nc3nc(C)nn23)cc1 | 0.925 | 0.736 | 1.01 | 1.1 | 1.1
COc1ccc(-c2c(C)nn3c(N)c(C#N)cnc23)cc1OC | 0.0343 | 0.00676 | 0.0325 | 0.0942 | 0.0769
CCOC(=O)C1=C(c2ccccc2)N=c2sc(=Cc3cc(C)n(-c4ccc(F)cc4)c3C)c(=O)n2C1c1cccc(OC)c1OC (stereo not given) | 0.806 | 0.787 | 0.996 | 0.839 | 0.703
COc1ccc(C(=O)Nc2ccc3nc(N4CCCCC4)cc(C)c3c2)cc1OC | 0.275 | 0.58 | 0.95 | 0.9 | 0.989
FC(F)(F)c1cccc(CNC2CCN(CCc3ccccc3)CC2)c1 | 0.0431 | 0.464 | 0.856 | 0.83 | 0.802
COc1cccc(NC(=O)Cn2c(C)c(C#N)c3ccccc32)c1 | 0.0586 | 0.129 | 0.252 | 0.605 | 0.363
Oc1ccccc1CNCC12CC3CC(CC(C3)C1)C2 | 0.274 | 0.297 | 0.638 | 0.818 | 0.769
CCOc1cc2c(cc1OCC)C(c1cc(OC)c(O)cc1Cl)NCC2 (stereo not given) | 0.0243 | 0.0957 | 0.513 | 0.723 | 0.626

SMILES | viability index [1] | viability index [2] | viability index [3] | viability index [4] | viability index [5]
CCCOCc1cc(CN2CCN(c3cccc(Cl)c3)CC2)c(O)c2ncccc12 | 0.00962 | 0.0225 | 0.0244 | 0.0127 | 0
Cc1sc2ncnc(Sc3nc4ccccc4[nH]3)c2c1C | 0.0276 | 0.0135 | 0.0354 | 0.0821 | 0.0659
O=C1c2ccc3c4c(ccc(c24)C(=O)N1CCCCO)C(=O)N(CCCCO)C3=O | 0.364 | 0.261 | 0.204 | 0.168 | 0.182
Nc1nc(Nc2cccc(F)c2)nc2ccccc12 | 0.0673 | 0.534 | 0.725 | 0.82 | 0.844
O=c1nc(C=Cc2ccc(Br)cc2)oc2ccccc12 | 0.838 | 0.88 | 0.843 | 0.978 | 0.935
COc1ccc(C(=O)Nc2nonc2-c2ccc(OC)c(OC)c2)cc1Cl | 0.564 | 0.401 | 0.487 | 0.568 | 0.736
Cc1ccnc(NC(c2cccc(OCc3ccccc3)c2)c2ccc3cccnc3c2O)c1 (stereo not given) | 0.0271 | 0.015 | 0.0204 | 0.00316 | 0
CCOC(=O)c1cn(CC)c2cc(N3CCCCC3)c(F)cc2c1=O | 0.592 | 0.9 | 0.81 | 0.769 | 0.791
COc1ccc(CCN2C(=O)c3[nH]nc(-c4cc(Cl)c(C)cc4O)c3C2c2ccccc2F)cc1 (stereo not given) | 0.083 | 0.29 | 0.6 | 0.665 | 0.675
COc1ccc(N2CCN(C(CNC(=O)C3CCCCC3)c3ccc4c(c3)OCO4)CC2)cc1 (stereo not given) | 0.912 | 0.986 | 1.04 | 0.86 | 0.758
CCOc1ccc(Nc2ccnc3cc(Cl)ccc23)cc1 | 0.0699 | 0.411 | 0.852 | 0.728 | 0.558
Cc1cc(Nc2ccc3ccccc3c2)n2ncnc2n1 | 0.567 | 0.521 | 0.755 | 0.79 | 0.626
CCC(=O)Nc1nnc(Cc2ccc(OC)c(OC)c2)s1 | 1.02 | 0.965 | 0.901 | 1.08 | 1.38
CCOC(=O)c1cnc2ccc(Cl)cc2c1NCCCN(C)C | 0.309 | 0.59 | 0.989 | 1.03 | 0.844
CCOC(=O)c1c(NC(=O)c2ccccc2)sc2c(O)c(CN(CC)CC)ccc12 | 0.0641 | 0.129 | 0.32 | 0.517 | 0.407
COc1ccccc1N=C1C(=O)c2ccccc2C(O)=C1N1CCCCC1 | 0.0188 | 0.0203 | 0.0297 | 0.0699 | 0.0879
CCCCN(CCCC)S(=O)(=O)c1ccc(NC(=O)c2ccco2)cc1 | 0.943 | 0.963 | 0.951 | 0.842 | 0.831
Cc1ccc(N2C3c4ccccc4N(S(=O)(=O)c4ccc(C)cc4)C2c2ccccc2N3S(=O)(=O)c2ccc(C)cc2)cc1 | 0.687 | 0.77 | 0.928 | 0.93 | 0.978
CCCCc1ccc(NS(=O)(=O)c2cc3c4c(c2)CCN4C(=O)CC3)cc1 | 0.98 | 0.982 | 0.992 | 1.12 | 1.07
O=C(NCC(c1ccsc1)N1CCCCCC1)c1ccc(C(F)(F)F)cc1 (stereo not given) | 0.653 | 0.881 | 0.843 | 0.9 | 0.725

SMILES | viability index [1] | viability index [2] | viability index [3] | viability index [4] | viability index [5]
Nc1ccc(-c2nc3cc(Oc4ccc(Oc5ccc6[nH]c(-c7ccc(N)cc7)nc6c5)cc4)ccc3[nH]2)cc1 | 0.000874 | 0.0108 | 0.0271 | 0.0253 | 0
Cc1ccc(C)c(-c2csc(Nc3ccc(C)c(C)c3)n2)c1 | 0.856 | 0.815 | 0.82 | 0.639 | 0.558
CN(C)CCNc1cc(-c2ccccc2)nc2ccccc12 | 0.685 | 0.795 | 0.924 | 0.883 | 0.727
CCCCCCC(O)(c1ccc(F)cc1)C(CN1CCOCC1)c1ccccc1 (stereo not given) | 0.871 | 0.694 | 0.879 | 0.93 | 0.831
COc1ccc(C2C(C(=O)Nc3cccc(OC)c3)c3ccccc3C(=O)N2C2CCCCC2)cc1 (stereo not given) | 0.0691 | 0.0974 | 0.488 | 0.551 | 0.519
CCOc1ccc(-n2cc(-c3ccccc3)c3c(SCc4cc(C)ccc4C)ncnc32)cc1 | 1.12 | 0.908 | 0.934 | 1.03 | 1.03
COc1ccc(NC(=O)C2c3ccccc3C(=O)N(CC(C)C)C2c2cccs2)cc1 (stereo not given) | 0.0343 | 0.0087 | 0.0354 | 0.216 | 0.0549
O=C(Nc1ccc(CN2CCOCC2)cc1)c1ccc(-c2ccc(Br)cc2)o1 | 0.141 | 0.543 | 0.926 | 0.787 | 1.16
CC(C)(C)C(=O)Nc1ccc(C(=O)Nc2cccc(-c3nc4ccccc4[nH]3)c2)cc1 | 0.111 | 0.592 | 0.694 | 0.833 | 0.604
N=c1n(CCN2CCCCC2)c2ccccc2n1CC(=O)c1ccc(Cl)c(Cl)c1 | 0.115 | 0.281 | 0.848 | 0.886 | 0.753
CCOc1cc(Cl)c(C(C)NC(=O)c2cccc(OC)c2)cc1OCC (stereo not given) | 0.0343 | 0.121 | 0.143 | 0.298 | 0.231
CC(Oc1ccc(NC(=O)c2cccs2)cc1)C(=O)c1ccc(Cl)cc1 (stereo not given) | 1.02 | 0.883 | 0.727 | 0.854 | 0.974
Cc1cc(Nc2cccc(F)c2)nc(NCc2ccccc2)n1 | 0.0365 | 0.436 | 0.825 | 1.01 | 0.429
N=c1n(CCN2CCCCC2)c2ccccc2n1CC(O)c1cccc(Br)c1 (stereo not given) | 0.0133 | 0.056 | 0.133 | 0.267 | 0.341
O=C(Nc1cccc(-c2nc3ccccc3[nH]2)c1)c1cccc(NC(=O)c2ccco2)c1 | 0.424 | 0.771 | 1.01 | 0.857 | 0.868
CCCCCCc1cc2cc(-c3csc(C=Cc4ccccc4)n3)c(=O)oc2cc1O | 0.309 | 0.313 | 0.621 | 0.797 | 0.636
Cn1c(C(=O)c2cccc3ccccc23)nc2ccccc21 | 0.681 | 0.95 | 1.14 | 1.01 | 0.74
COc1ccc(OC)c(C2C3=C(CC(C)(C)CC3=O)N(c3ccc(Cl)c(Cl)c3)C3=C2C(=O)CC(C)(C)C3)c1 | 0.713 | 0.88 | 0.807 | 0.807 | 0.623
Clc1ccc2c(N3CCCC3)ccnc2c1 | 0.241 | 0.491 | 0.915 | 0.93 | 1.14
CCOc1ccc(C=Cc2nc(=O)c3ccccc3o2)cc1 | 0.549 | 0.836 | 0.85 | 0.805 | 0.67
